# Among all 360,000 compounds or so, about 6,000 (1.7%) were called active. Another 8% or so got no clear call; they are omitted. The call rests on the fitted dose curve; in most records, active means well fitted cell-killing curve with a large enough effect; inconclusive means small, poorly fitted or top-dose-only effect, or effect the other way; inactive means flat fitted curve, though single readings scatter. The list comes from a sample in which actives are over-represented; it also holds similar structures and randomly drawn compounds. A call without a number means that no potency is given here.
# Test: qHTS for induction of synthetic lethality in tumor cells producing 2HG: qHTS for the HT-1080-NT fibrosarcoma cell line;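 further: NT is the 2HG producing partner of a matched IDH1 knockdown line; nearly all actives have a fitted effect of over 55% in size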
# Settings: HT-1080-NT fibrosarcoma viability, CellTiter-Glo ATP luminescence, 48 h; series mostly up to 46.1 µM
# In short: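 Luminescent CellTiter-Glo readout after 48 hours of compound exposure at 37 degrees C defined viability of HT-1080-NT cells. Activity was normalized to DMSO wells and cell-free media wells; concentration-response curves were fitted and assigned curve classes.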
# Potency means the concentration at half of the fitted maximal effect.
row,Compound,Potency
1,Cc1c(C(=O)NCC2CC2)sc(=O)n1Cc1cccc(F)c1,inactive
2,O=C(CN1CCN(Cc2ccccc2)CC1)Nc1ccc(F)c(F)c1,inactive
3,O=C(COC(=O)Cc1ccc(Cl)cc1Cl)NCc1ccco1,inactive
4,COc1ccc(C(=O)OCC(=O)Nc2cccc(C(C)=O)c2)cc1OC,inactive
5,O=[N+]([O-])c1ccc(N2CCOCC2)cc1,inactive
6,CCc1nc2ccc(C(=O)Nc3ccc(OC)c(OC)c3)cn2c1N(C)C(=O)c1cccc(OC)c1,inactive
7,Cc1cc(C)c(NC(=O)C[N+](C)(C)CC(O)COc2cccc3ccccc23)c(C)c1 (configuration not stated),18.4 µM (active)
8,COC(=O)c1ccc2nc(-c3ccc(F)cc3)c(Cc3ccc(C)cc3)n2c1,inactive
9,O=C(COC(=O)c1cccc(Cl)c1Cl)NC1CCCCCC1,inactive
10,COc1ccc(CNc2nccs2)cc1,inactive
11,CC(C)(O)C1=C[N+](=O)CC=C1,inactive
12,O=C(NC1CCCCC1)c1ccc(-c2ccc(Cl)cc2)o1,18.4 µM (active)
13,Cc1cc(C(=O)CCl)c(C)n1CC1COc2ccccc2O1 (configuration not stated),14.6 µM (active)
14,O=C1c2ccccc2C(=O)N1CCC#Cc1ccc2cc(C3(O)CCCCC3)oc(=O)c2c1,inactive
15,O=C(NC1CCCC1)C1CCN(C(=O)Nc2cccc(Cl)c2)CC1,inactive
16,COc1ccc2sc(N(CCCN(C)C)C(=O)c3ccc(S(=O)(=O)N(C)C4CCCCC4)cc3)nc2c1,inactive
17,Cc1cccc(C)c1Cn1c(C)c(C(=O)NCc2cccc(Cl)c2)sc1=O,inactive
18,CCS(=O)(=O)Nc1cccc(-c2cc(-c3ccccc3)c3cc(C)ccc3n2)c1,23.1 µM (active)
19,CN1OC[C@@H]2CN(S(=O)(=O)c3cccc(C(F)(F)F)c3)[C@H](c3ccc(-c4cc5ccccc5o4)cc3)C[C@@H]21,inactive
20,CN(C)CCCn1c(=O)n(Cc2ccccc2)c(=O)c2c3c(sc21)CCCCC3,16.4 µM (active)
21,CCCCC(=O)N(C)c1c(CC)nc2c(OCc3ccc(S(C)(=O)=O)cc3)cccn12,inactive
22,CCc1ccccc1NC(=O)CN1CCN(C(=O)c2cc(C3CC3)nn2-c2ccccc2)CC1,inactive
23,CCCC(=O)N1CCC1(C)C(=O)NCc1ccc(SC)cc1 (configuration not stated),inactive
24,Cc1ccc(C)c(S(=O)(=O)N2CCN(c3ncnc4sccc34)CC2)c1,5.8 µM (active)

row,Compound,Potency
1,COc1ccc(-c2ccc(C(=O)NC(C)C)c3occc23)c(C)c1,inactive
2,CN1CCN(CCCNC(=O)c2ccc(/C=C3\Oc4ccccc4N(Cc4ccc(Cl)cc4)C3=O)cc2)CC1,inactive
3,CCC1CCCCN1CCCNC(=O)C1CCC(Cn2c(=O)[nH]c3ccccc3c2=O)CC1 (configuration not stated),inactive
4,CS(=O)(=O)Nc1ccc(C2=NN(S(C)(=O)=O)C(c3cccs3)C2)cc1 (configuration not stated),inactive
5,Cc1nc2ccccc2c(=O)n1-c1ccc(NS(=O)(=O)c2ccc(F)cc2F)cc1,inactive
6,CC(C)C[C@@H]1Cc2[nH][nH]c(=O)c2[C@H](CCc2ccccc2)O1,inactive
7,CCCCn1nnnc1C(c1cc2ccccc2o1)N(C)Cc1ccc(Cl)c(Cl)c1 (configuration not stated),inactive
8,CN(C)CCOc1ccc(Cl)cc1C(C)(C)C,inactive
9,O=C(NCc1cccnc1)c1cc(C2CCCN(C(=O)C3CCCCC3)C2)on1 (configuration not stated),inactive
10,CN(C)C(=O)c1cccc(-c2cnc3c(NC=O)cc(-c4ccc(C(=O)N5CCOCC5)cc4)cn23)c1,inactive
11,COc1cc2nc(N3CCCN(C)CC3)nc(NC(C)C)c2cc1OC,inactive
12,O=S(=O)(O)c1nc2ccccc2n1Cc1ccc(Cl)cc1Cl,inactive
13,COc1ccc(Cl)cc1NC(=O)C1CC(=O)N(c2ccc(F)cc2)C1 (configuration not stated),inactive
14,COc1cccc(/C=N/NC(=O)c2[nH]nc3c2CCc2ccccc2-3)c1O,2.59 µM (active)
15,O=C(NC1CCCCCC1)c1cccnc1Sc1ccc(Cl)cc1,inactive
16,CC1(C(=O)NS(=O)(=O)c2cccc(F)c2)CCN1C(=O)Cc1ccc(Cl)cc1Cl (configuration not stated),inactive
17,CCN1CCN(CCNC(=O)c2ccc(/C=C3/Sc4ccccc4N(Cc4cccc(C)c4)C3=O)cc2)CC1,23.1 µM (active)
18,Cc1ccc2nc(N(CCN(C)C)C(=O)C3=COCCO3)sc2c1,inactive
19,CC(C)(C)c1ccc(/C=C/C(=O)Nc2ncccn2)cc1,inactive
20,Oc1ccccc1N1CCN(C(=S)NCc2ccccc2)CC1,inactive
21,C=CCn1c2c(c3ccccc31)CCC2,inactive
22,COc1cccc(CNC(=O)[C@@H]2CCCN2C(=O)[C@@H]2CCCN2C(=O)c2ccccc2)c1,inactive
23,Cc1cccc(N(CC(=O)N2CCCC2)S(C)(=O)=O)c1C,inactive
